Experimental data taken from PubChem BioAssay (NCI).
The panel holds about 79,000 compounds, 15% with a hit somewhere; the sample as a whole holds those more often. A number with no mark means an inactive call. The source made the active and inactive calls. Cut-off read from the data, not from the text of the source: active = growth inhibition above about 70%; inactive = the rest.

Assays:
[1] = NCI Yeast Anticancer Drug Screen. Data for the rad50 strain (AID 155);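 note: 0% = growth of vehicle-only cultures of the same strain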; details: S. cerevisiae rad50 strain growth inhibition, stronger effect = higher value
Summary of the method: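 Cells are treated with compound, grown, and their growth is then scored against vehicle-only cultures of the same repair-deficient yeast strain.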

[2] = NCI Yeast Anticancer Drug Screen. Data for the mec2-1 strain (AID 157); details: S. cerevisiae mec2-1 strain, stronger effect = higher value
Summary of the method: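 Readout is yeast growth inhibition, normalised to vehicle-treated controls, in the mec2-1 strain exposed to compound.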

[3] = NCI Yeast Anticancer Drug Screen. Data for the sgs1 mgt1 strain (AID 161);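 note: 0% = growth of cultures given vehicle only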; details: S. cerevisiae sgs1 mgt1 strain, stronger effect = higher value
Summary of the method: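 Growth of a repair-deficient yeast mutant was monitored after compound treatment and expressed as inhibition relative to vehicle-treated cultures.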

[4] = NCI Yeast Anticancer Drug Screen. Data for the cln2 rad14 strain (AID 165);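 note: 0% = growth equal to vehicle treated cultures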; details: S. cerevisiae cln2 rad14 strain, stronger effect = higher value
Summary of the method: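 Relative to vehicle controls, growth inhibition of compound-treated cln2 rad14 yeast was recorded.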

[5] = NCI Yeast Anticancer Drug Screen. Data for the bub3 strain (AID 167); details: S. cerevisiae bub3 mutant strain, stronger effect = higher value
Summary of the method: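 Part of a panel of yeast mutants defective in DNA damage repair or cell cycle regulation. Each strain is grown with compound, and inhibition is calculated relative to solvent-treated cultures.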

[6] = NCI Yeast Anticancer Drug Screen. Data for the mlh1 rad18 strain (AID 175); details: S. cerevisiae mlh1 rad18 strain growth inhibition, stronger effect = higher value
Summary of the method: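 Test agents were incubated with a yeast strain of defined genotype (DNA damage repair defect). Inhibition of growth was derived by comparison with vehicle-exposed cultures.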

[7] = at 5.0 µM (retest, dose inferred, filed as 0.5)
[8] = at 50.0 µM (retest, dose inferred, filed as 5.0)

Row | Compound | growth inhibition [1, 7] | growth inhibition [1, 8] | growth inhibition ([1]; at 50.0 µM) | growth inhibition [2, 7] | growth inhibition [2, 8] | growth inhibition ([2]; at 50.0 µM) | growth inhibition [3, 7] | growth inhibition [3, 8] | growth inhibition ([3]; at 50.0 µM) | growth inhibition [4, 7] | growth inhibition [4, 8] | growth inhibition ([4]; at 50.0 µM) | growth inhibition [5, 7] | growth inhibition [5, 8] | growth inhibition ([5]; at 50.0 µM) | growth inhibition [6, 7] | growth inhibition [6, 8] | growth inhibition ([6]; at 50.0 µM)
1 | CC/C=C/c1cc2c(cc1O)CCC1C2CC[C@@]2(C)C1CC[C@@H]2O (some centres not stated) | -16% | 98% (active) | 78% (active) | -15% | 98% (active) | 81.7% (active) | -23% | 97% (active) | 88.6% (active) | -24% | 98% (active) | 88.7% (active) | -23% | 98% (active) | 88.5% (active) | -16% | 98% (active) | 90.5% (active)
2 | CC(=O)[O][Hg][c]1ccc(N)[c]([Hg][O]C(C)=O)c1 | 99% (active) | 98% (active) | 99.5% (active) | 99% (active) | 99% (active) | 99.5% (active) | 99% (active) | 99% (active) | 99.5% (active) | 99% (active) | 98% (active) | 98.7% (active) | 99% (active) | 99% (active) | 99.2% (active) | 99% (active) | 99% (active) | 99.1% (active)
3 | CC(CCc1ccccc1)NC(C)C(O)c1ccc(O)cc1 (configuration not stated) | 1% | 32% | 49% | 4% | 55% | 28.6% | 23% | 66% | 52.2% | 9% | 42% | 68.3% | 9% | 40% | 64.8% | 45% | 71% (active) | 78.1% (active)
4 | O=C(O)CN1CCN(CC(=O)O)CC(=O)[O][Hg][O]C(=O)C1 | 100% (active) | 99% (active) | 99.3% (active) | 100% (active) | 100% (active) | 99.4% (active) | 99% (active) | 99% (active) | 99.5% (active) | 99% (active) | 99% (active) | 98.3% (active) | 100% (active) | 100% (active) | 99.3% (active) | 99% (active) | 99% (active) | 99.2% (active)
5 | O=[N+]([O-])/C=C\c1ccc2c(c1)OCO2 | 99% (active) | 100% (active) | 99.3% (active) | 100% (active) | 100% (active) | 99.5% (active) | 99% (active) | 99% (active) | 99.5% (active) | 100% (active) | 99% (active) | 98.8% (active) | 100% (active) | 94% (active) | 99% (active) | 100% (active) | 100% (active) | 99.5% (active)
6 | Cc1ccc2c(-c3ccccc3)c3ccccc3[s+]c2c1 | 2% | 99% (active) | 99.5% (active) | 2% | 100% (active) | 99.3% (active) | 6% | 99% (active) | 99.5% (active) | 1% | 99% (active) | 99% (active) | -13% | 99% (active) | 99.2% (active) | 1% | 99% (active) | 99.2% (active)
7 | Nc1nc(N)c(-c2ccc(Cl)c(Cl)c2)c(COc2cccc(CNS(=O)(=O)c3ccc(S(=O)(=O)F)cc3)c2)n1 | 3% | 57% | 51.1% | -3% | 86% (active) | 49.5% | -2% | 65% | 58% | -4% | 40% | 54.8% | -3% | 68% | 48.8% | 4% | 80% (active) | 47%
8 | O=C(c1ccccc1)c1c(CC(O)c2cccnc2)n(C(=O)c2ccccc2)c2ccccc12 (configuration not stated) | 6% | 96% (active) | 91% (active) | 3% | 96% (active) | 89.2% (active) | 13% | 97% (active) | 90.7% (active) | 19% | 96% (active) | 56.5% | -5% | 97% (active) | 87.9% (active) | 2% | 94% (active) | 91% (active)
9 | Cc1cc(N(CCCl)CCCl)ccc1C1N(Cc2ccc(Cl)cc2Cl)CCCN1Cc1ccc(Cl)cc1Cl | 42% | 85% (active) | 40.5% | -4% | 65% | 18.2% | 25% | 91% (active) | 57.5% | 14% | 60% | 14.4% | 22% | 92% (active) | 16.1% | 18% | 96% (active) | 52.2%
